JMJD2A Tudor inh: inhibitors of human JMJD2A Tudor domain | Potency, µM (titrated, usually from 114 µM), without a hit: at the top dose activity change, negative = inhibition, usual class: inhibitors | O75164 | 390,000 tested, 4.4% active | AlphaScreen JMJD2A-Tudor / H3K4me3 peptide binding; also: potency is read from the fitted curve at half-maximal effect; % is scaled to controls: 0 for no effect and ±100 for the full control effect; nearly all actives have a fitted effect of over 50% in size
GCN5L2 inh: blocks human GCN5L2 histone acetyltransferase; GCN5L2 HAT assay, ThioGlo1 CoA-SH fluorescence; Potency, µM (top dose mostly 58.9 µM), without a hit: at the top dose activity change, negative = inhibition, actives largely listed as inhibitors; 390,000 tested, 0.21% active; AID 504327; also: potency is read from the fitted curve at half-maximal effect; % is scaled to controls: 0 for no effect and ±100 for the full control effect
Target sequence (Q92830 whole entry, looked up): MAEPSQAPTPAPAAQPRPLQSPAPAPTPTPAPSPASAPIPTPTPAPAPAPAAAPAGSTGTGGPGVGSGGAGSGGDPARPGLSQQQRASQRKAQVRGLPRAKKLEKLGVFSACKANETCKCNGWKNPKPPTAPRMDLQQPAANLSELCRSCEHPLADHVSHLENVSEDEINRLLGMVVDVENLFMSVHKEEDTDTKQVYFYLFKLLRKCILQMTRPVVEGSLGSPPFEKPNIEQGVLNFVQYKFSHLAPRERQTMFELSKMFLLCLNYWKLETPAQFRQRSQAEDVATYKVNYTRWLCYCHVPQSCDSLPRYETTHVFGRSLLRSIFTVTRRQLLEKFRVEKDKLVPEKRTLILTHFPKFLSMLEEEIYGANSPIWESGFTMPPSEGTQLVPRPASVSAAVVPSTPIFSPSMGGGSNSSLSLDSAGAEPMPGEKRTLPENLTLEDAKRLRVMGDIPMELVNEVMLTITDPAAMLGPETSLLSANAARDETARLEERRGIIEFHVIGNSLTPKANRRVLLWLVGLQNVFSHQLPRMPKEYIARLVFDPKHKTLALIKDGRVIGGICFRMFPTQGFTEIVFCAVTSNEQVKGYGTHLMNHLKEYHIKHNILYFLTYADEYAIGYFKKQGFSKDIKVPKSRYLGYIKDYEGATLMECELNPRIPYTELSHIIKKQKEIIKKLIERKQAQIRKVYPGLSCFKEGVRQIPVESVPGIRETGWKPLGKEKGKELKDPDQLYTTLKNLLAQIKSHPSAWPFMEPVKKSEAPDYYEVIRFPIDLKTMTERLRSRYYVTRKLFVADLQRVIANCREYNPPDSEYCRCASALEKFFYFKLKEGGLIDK
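GCN5L2 (20 nM) in 50mM HEPES pH 7.5, 0.1mM EDTA, 0.01% Tween-20 preincubated 15 min with compounds at room temperature. Reaction started with H3(1-25) 75uM, acetyl-CoA 70uM, ThioGlo1 50uM; CoA-thiol fluorescence (Ex340/Em540) read at 0 and 20 min.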
PI5P4K alpha inh: PI5P4K alpha (human) kinase inhibition | P48426 | PI5P4Kalpha enzyme, ADP-Glo luminescence, 60 min; hits give low values | max response, % | 330,000 tested, 1.2% active; active = max response of -50% or lower; inconclusive = between -30% and -50%; inactive = -30% or higher; also: value at the top dose of about 77 µM; % is scaled to controls: 0 for no effect and ±100 for the full control effect
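Quantitative HTS of the MLSMR library against PI5P4Kalpha with substrate. ATP added last at 5 microM final; room temperature, 60 minutes. Remaining ATP depleted, ADP converted and read as luminescence.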
PLK1 PBD block: PLK1 (human) polo-box domain binding inhibition; 360,000 tested, 2.8% active; Potency, µM, without a hit: max response, negative = inhibition, actives largely listed as inhibitors; Plk1 PBD binding of FITC phosphopeptide, fluorescence polarization; also: potency is read from the fitted curve at half-maximal effect; series mostly up to about 57 µM; % is scaled to controls: 0 for no effect and ±100 for the full control effect; nearly all actives have a fitted effect of over 65% in size
BAZ2B inh: BAZ2B (human) inhibition | 360,000 tested, 4.4% active | Q9UIF8 | Potency, µM (highest dose often 114 µM), for inactives: top-dose activity change, negative = inhibition, most hits filed as inhibitors | AID 504333 | AlphaScreen BAZ2B-H3K14Ac peptide displacement; also: potency is read from the fitted curve at half-maximal effect; % is scaled to controls: 0 for no effect and ±100 for the full control effect; nearly all actives have a fitted effect of over 60% in size
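Complex of BAZ2B and biotin-H3K14Ac (50 nM apiece) forms over 30 min at RT, then faces library compounds up to 110 uM for another 30 min; AlphaScreen beads added, 20 min dark incubation, luminescence read.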
HP1b binding inh: blocks HP1-beta chromodomain binding to methylated histone tails | 390,000 tested, 0.56% active | Potency, µM (highest dose often 114 µM), for the others: top-dose activity change, negative = inhibition, usual class: inhibitors | P83916 | AID 540317 | AlphaScreen HP1-beta / biotin-H3K9me3 peptide binding; also: potency is read from the fitted curve at half-maximal effect; nearly all actives have a fitted effect of over 70% in size
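Compound inhibition of the preformed complex between 50 nM HP1-beta and 50 nM biotinylated H3K9me3 peptide was read by AlphaScreen. Buffer was PBS pH 7.4 with 0.01% Tween-20. Incubations ran 30 min at room temperature, with 10 ug/mL donor/acceptor beads.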
The depositor's hits bear a star; ? = inconclusive; . = no result given; [ ] = remark or other dose. An excerpt weighted towards active compounds, which were near 7% of everything screened. Unless noted, calls follow the shape of the dose curve; as a rule, active = well fitted curve in the direction sought with a large enough effect; inconclusive = small, poorly fitted or top-dose-only effect, or another doubt; inactive = no such curve, though single readings can be large; an effect the other way counts as inactive or inconclusive.

SMILES	JMJD2A Tudor inh	GCN5L2 inh	PI5P4K alpha inh	PLK1 PBD block	BAZ2B inh	HP1b binding inh
CCOC(=O)c1c(NC(=O)CCCC(=O)O)sc2c1CCC2	-15%	-2%	-2	-10%	-22%	-16%
COC(=O)CSc1nc(N)c(C#N)c(-c2ccco2)c1C#N	-6%	-6%	-20	-1%	-1%	30%
S=c1[nH]nc(-c2ccc(Br)cc2)n1-c1ccc2c(c1)OCCO2	71µM*	-9%	-17	?	?	9%
COC(=O)C1=CN(c2cccc(C)c2)C=C(C(=O)OC)C1c1cc(OC)c(O)c([N+](=O)[O-])c1	45µM*	-25%	3	?	28µM*	?
CN(C1=C(NC(=O)c2ccccc2)C(=O)c2ccccc2C1=O)C1CCS(=O)(=O)C1 (stereo unspecified)	?	1%	-29	?	50µM*	-15%
Clc1nc(Cl)nc(NCCC2=CCCCC2)n1	89µM*	1%	4	-18%	56µM*	22%
COc1ccc(C)cc1NC(=O)C1CCCN(c2ncnc3onc(C)c23)C1 (stereo unspecified)	-18%	16%	.	.	10%[57.1 µM]	-6%
COc1cccc(/C=N/NC(=O)C(=O)NCc2cccnc2)c1OC	-9%	3%	-8	-8%	-17%	4%
CC(=O)Nc1ccc(NC(=O)c2c(-c3ccccc3Cl)noc2C)cc1	-11%	1%	1	-1%	5%	26%
CCC1Cc2c(nc(N)c3c(N)nc(N4CCCCC4)c(C#N)c23)O1 (stereo unspecified)	-5%	-14%	6	-8%	0%	4%
O=C(OCC(=O)N1CCCC1)c1ccc(Cl)c([N+](=O)[O-])c1	-5%	-3%	0	-8%	-16%	40%
CNc1nc(Cl)c(SC)c(NCc2cccc(OC)c2)n1	?	?	-18	11µM*	22%	20%
COc1ccc(Cl)cc1NC(=O)CCN1C(=O)c2ccccc2Sc2ncccc21	-24%	0%	.	.	-8%	-3%
NC(=O)c1ccc(NC(=O)COC(=O)c2cc3c(s2)CCC3)cc1	?	-15%	?	-9%	.	?
N=c1nc2n(cc1F)C1OC(CO)C(O)C1O2 (stereo unspecified)	-16%	.	2	-3%	.	23%
COCCn1c(C23CC4CC(CC(C4)C2)C3)n[nH]c1=S	7.1µM*	-17%	-1	-10%	-5%	28%
NNC(=O)c1[nH]c2ccc([N+](=O)[O-])cc2c1-c1ccccc1	-29%	-5%	-23	-8%	-15%	22%
CC1CCCCC1NC(=O)c1ccc(S(=O)(=O)NNC(=O)c2ccncc2)cc1 (stereo unspecified)	3.5µM*	-4%	-6	?	89µM*	27%
COc1cc(OC)cc(C(=O)NCC(=O)OCC(=O)N2CCc3ccccc32)c1	?	-12%	?	27µM*	3%	19%
COc1cc(/C=C2/SC(=S)N(Cc3ccccc3)C2=O)cc(Cl)c1O	25µM*	-13%	?	-33%	13µM*	?
CC(NC(=O)C(=O)N1CCOCC1)C(c1cccs1)N1CCN(c2ccccc2)CC1 (stereo unspecified)	?	1%	1	21µM*	-8%	1%
C=CCc1cc(C)ccc1OCCOCCn1ccnc1	3.2µM*	1%	8	-17%	32µM*	28µM*
O=[N+]([O-])c1ccc(Sc2cccc[n+]2[O-])c2nonc12	20µM*	16µM*	-53*	0.95µM*	56µM*	7.9µM*
CC(CCc1ccccc1)NC(=O)Cc1ccc([N+](=O)[O-])cc1 (stereo unspecified)	-33%[57.1 µM]	1%	-5	30µM*	0%	?
CC(C)OCCCNC(=O)c1cc(S(=O)(=O)N2CCc3ccccc32)cn1C	0%	0.79µM*	1	0%	-2%	26%
SMILES	JMJD2A Tudor inh	GCN5L2 inh	PI5P4K alpha inh	PLK1 PBD block	BAZ2B inh	HP1b binding inh
CC1(C)Cc2c(sc(NC(=O)C(=O)N3CCCC3)c2C(N)=O)CO1	-34%	-5%	-8	24µM*	-34%	25%
O=C(NCc1ccccc1)n1cc(P(=S)(c2ccccc2)c2ccccc2)c2ccccc21	-11%	.	.	.	.	.
CCOC(=O)c1cccc(Nc2nc(C(=O)OCC)nc3ccccc23)c1	-15%	-6%	.	.	3%	36%
O=C(O)C1CC=CCC1C(=O)Nc1cccc([N+](=O)[O-])c1 (stereo unspecified)	-10%	1%	2	3%	89µM*	30%
CC(=O)Nc1ccc(NC(=O)C(C)Sc2nnc(C3CC3)n2-c2ccccc2)cc1 (stereo unspecified)	-22%	-15%	-8	1%	-2%	36%
O=C(O)c1ccc(/C=N/N2CCN(Cc3cccc4ccccc34)CC2)cc1	-35%	-2%	1	-7%	-33%	-13%
N#Cc1c(NC(=O)c2cnn3cccnc23)sc2c1CCCC2	-7%	2%	-11	24µM*	-16%	-5%
CCSC1=C(C#N)C(c2ccc(C)o2)CC(=O)N1 (stereo unspecified)	-21%	-1%	0	-5%	-11%	20%
CCCCn1c(SCC(=O)c2ccc3c(c2)NC(=O)CO3)nc2cc(S(N)(=O)=O)ccc21	-22%	22%	-6	-8%	?	22%
c1cc2c(cc1NC1CCCCCC1)OCO2	50µM*	-11%	-5	-24%	40µM*	?
COc1cccc(N2CC(NC(=O)c3ccc(S(=O)(=O)N4CCOCC4)cc3)CC2=O)c1 (stereo unspecified)	-17%	-1%	.	.	-9%	50%
O=C1C(=O)N(C2CCN(S(=O)(=O)c3ccc(F)cc3)CC2)CCN1Cc1ccccc1	-3%	11%	.	.	3%	30%
O=C(CCC(=O)N(CC(=O)NC1CCCCC1)Cc1ccccc1)Nc1nccs1	-11%	0%	-10	-3%	-9%	1%
CC1(C(=O)Nc2ccc3c(c2)OCCO3)CSCC(=O)N1CCCn1ccnc1 (stereo unspecified)	.	.	0	-11%	.	.
CCOC(=O)c1sc(NC(=O)c2cc(-c3ccccc3C)nc3ccccc23)c(C#N)c1C	-34%[11.4 µM]	-8%	-19	5.3µM*	-7%	6.3µM*
C[C@H](CO)N1C[C@H](C)[C@H](CN(C)C(=O)Nc2ccc(C(F)(F)F)cc2)Oc2ncc(-c3cccnc3)cc2C1=O	.	.	0	-18%	.	.
Cc1ccc(-n2cc(CN3CCN(Cc4nccn4C)CC3)c(-c3cccc(C)c3)n2)cc1	?	-19%	14	3%	?	-4%

Assay outcomes deposited in PubChem by National Center for Advancing Translational Sciences (NCATS).
